Compounds without any hit were thinned out: in the full panel of roughly 79,000, 15% have a hit. Unmarked numbers belong to inactive results. Calls of active or inactive are those of the source. Rule as the data show it: active = growth inhibition above about 70%; inactive = the rest.
Test: NCI Yeast Anticancer Drug Screen. Data for the rad50 strain (AID 155);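 also: 0% = growth of vehicle-only cultures of the same strain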
Conditions: S. cerevisiae rad50 strain growth inhibition; at 50.0 µM; hits give high values
Procedure, shortened: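 Yeast carrying a defined DNA repair defect were exposed to test compounds, and growth was compared with vehicle-treated controls to give percent inhibition.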

In order of rising growth inhibition:
1. Cc1ccc(-n2cc(-c3ccc(Cl)cc3)c3c2N=CN2NC(c4cccs4)=NC32)cc1 (stereo not given)  -32.8%
2. Cc1ccc(C(=O)Oc2ccccc2)cc1N=NN(C)C  -20.7%
3. CCOc1ccc(NC(=O)C2=C(C)NC(C)=C(C(=O)Nc3ccc(OCC)cc3)C2c2ccc(O)c(OC)c2)cc1  -17.4%
4. O=C(O)/C=C/c1c(Cl)cccc1Cl  -14.6%
5. CN(C)c1c2c(oc(=O)c1Cl)-c1ccccc1OCC2  -14.3%
6. FC(F)(F)c1ccc(C=NC23CC4CC(CC(C4)C2)C3)cc1  -8.85%
7. O=c1cccc(CCc2ccccc2)[nH]1  -8.85%
8. CCNS(=O)(=O)c1ccccc1  -8.55%
9. O=C(/C=C/c1ccco1)c1ccc(O)c(C(=O)O)c1  -7.8%
10. [O-]/[N+]1=[N+](\[O-])c2ccccc2CCCc2ccccc21  -7.35%
11. NCCNCCCCCCNC(=O)c1cccc2cc3ccccc3nc12  -6.7%
12. COC(=O)C(N)Cc1ccc(OC)cc1 (stereo not given)  -4.95%
13. CS/C(=C/c1ccc2ccccc2[n+]1C)N1CCN(C)CC1  -3.3%
14. N=C(CN1CCCCC1)N1CCCCC1  -2.5%
15. O=S1OC(c2ccccc2)C(c2ccccc2)O1 (stereo not given)  -2.1%
16. O=C(CCc1ccccc1)NC(=S)Nc1cccc([N+](=O)[O-])c1  -1.75%
17. NCCO  -1%
18. CC[P+](C)(Cc1ccccc1)c1ccccc1 (stereo not given)  -0.75%
19. N#C/C(c1ccccc1)=[N+](/[O-])O  2.55%
20. Cc1ccc2c(c1)nc(N)n[n+]2[O-]  2.85%
21. O=[N+]([O-])c1ccc(OC(=S)Oc2ccc([N+](=O)[O-])cc2)cc1  3.45%
22. CC1(C)CC(N(CCO)CCO)CC(C)(C)N1O  4.05%
23. Cc1ccc(NC(=O)C(=O)CC(=O)c2c(C)n([O-])c3ccccc3[n+]2=O)cc1  5.65%
24. O=C1c2ccccc2C(=O)N1CNc1cccc(Cl)c1  6.45%
25. NC1=CCNN1  8.7%
26. O=C(Nc1ccccc1)OC1CCCC12CC2 (stereo not given)  8.7%
27. Cc1cccc(NC(=O)c2c(Cl)c(Cl)c(Cl)c(Cl)c2C(=O)O)c1C  9.8%
28. [Cl][Pt+2][Cl].[NH-]c1ccccc1F.[NH-]c1ccccc1F  11.2%
29. N#CC(c1ccccc1)[N+](=O)[O-] (stereo not given)  11.2%
30. COc1cc(NCCNCC(C)(C)C)c2ncccc2c1  11.7%
31. COC(=O)/C=C/c1ccc2c(c1)CCCC2  18.1%
32. CN1NC(=O)CC1c1ccccc1 (stereo not given)  18.9%
33. Nc1ccc2c(c1)Cc1cc(O)ccc1-2  19.1%
34. Oc1c(/N=N/C(=S)NCCCN2CCN(CCCNC(=S)/N=N/c3[nH]c4ccccc4c3O)CC2)[nH]c2ccccc12  22.8%
35. Oc1ccccc1C=Nc1ccccc1  29%
36. OC(C1CCCCC1)(C1CCC2(CCCCC2)CC1)C1CCCC2CCCCC21 (stereo not given)  29.9%
37. CCOC(=O)C/C(C)=N\NC(N)=O  38.2%
38. Cc1cc(Cl)c(O)c(-c2cc(-c3ccc([N+](=O)[O-])cc3)c3c(N)[nH]c(=O)nc3n2)c1  44.1%

In the case of `OC(CC1=NCCS1)(c1ccccc1)c1ccccc1`, the growth inhibition is reported as 98% (active).
For `O=c1c(Cl)cc(Cl)cn1S(=O)(=O)c1ccc([N+](=O)[O-])cc1`, the growth inhibition was 99.1% (active).

From PubChem BioAssay (NCI)
